# The panel holds about 83,000 compounds, 20% with a hit somewhere; the sample as a whole holds those more often.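 Activity criterion: percent growth below 10, measured after cells in 96-well plates were exposed to a single compound concentration for 48 hours.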 A number with no mark means an inactive call. Active and inactive are the calls of the source.
# Tests used:
# Assay in all cases: NCI-60 one-dose screen, 48 h (100 = growth as untreated, 0 = no growth, -100 = all killed)
# [1] = tested on: HCT-15 colon; conditions: 10 µM unless noted
# [2] = tested on: SNB-75 CNS; conditions: 10 µM unless noted
# [3] = tested on: SNB-19 CNS; conditions: 10 µM unless noted
# [4] = tested on: U251 CNS; conditions: 10 µM unless noted
# [5] = tested on: PC-3 prostate; conditions: 10 µM unless noted
# [6] = tested on: SK-MEL-5 melanoma; conditions: 10 µM unless noted
# [7] = tested on: UACC-62 melanoma; conditions: 10 µM unless noted
# [8] = tested on: LOX IMVI melanoma; conditions: 10 µM unless noted
# [9] = tested on: SK-MEL-28 melanoma; conditions: 10 µM unless noted
# [10] = tested on: SK-MEL-2 melanoma; conditions: 10 µM
# [11] = tested on: EKVX NSCLC; conditions: 10 µM unless noted
# [12] = tested on: SN12C renal; conditions: 10 µM unless noted
# [13] = tested on: UO-31 renal; conditions: 10 µM unless noted
# [14] = tested on: TK-10 renal; conditions: 10 µM unless noted
# [15] = tested on: ACHN renal; conditions: 10 µM unless noted
# [16] = tested on: A498 renal; conditions: 10 µM unless noted
# [17] = tested on: MOLT-4 leukemia; conditions: 10 µM unless noted
# [18] = tested on: CAKI-1 renal; conditions: 10 µM unless noted
# [19] = tested on: CCRF-CEM leukemia; conditions: 10 µM unless noted
Compound,growth [1],growth [2],growth [3],growth [4],growth [5],growth [6],growth [7],growth [8],growth [9],growth [10],growth [11],growth [12],growth [13],growth [14],growth [15],growth [16],growth [17],growth [18],growth [19]
CCCC(=O)OCC1OC(n2cnc3c(=S)nc(N)[nH]c32)C(OC(=O)CCC)C1OC(=O)CCC (stereo not drawn),50.2%,34.8%,89.3%,68.2%,76.1%,42.8%,8.36% (active),12%,75.8%,15%,42.4%,42.8%,43.3%,23.5%,39.7%,-2.02% (active),0.324% (active),–,–
CCN1CCN(CCCN(C[C@H]2Cc3ccccc3CN2)[C@H]2CCCc3cccnc32)CC1,72.5%,84.8%,84.9%,79.2%,77.3%,97.7%,106%,74.3%,108%,–,84%,83.8%,53.2%,85.6%,87.6%,86.6%,69.8%,74.4%,–
COC[C@@H](C)n1c(C2CCOCC2)nc2c1C1C=C(OC)C(c3c(C)noc3C)=CC1N=C2 (stereo partly drawn),30.7%,2.03% (active),46.3%,69%,38.2%,38.7%,18.5%,19.6%,65.4%,–,56.9%,64.9%,13.2%,6.38% (active),41.2%,18.6%,59%,41%,50.8%
CO[C@H](C(=O)N[C@@H](CCCCNC(=O)OCc1ccccc1)C(=O)OC(C)(C)C)[C@@H]1Cc2cc3cc(OC4CC(OC5CC(O)C(O)C(C)O5)C(O)C(C)O4)c(C)c(O)c3c(O)c2C(=O)[C@H]1OC1CC(OC2CC(OC3CC(C)(O)C(O)C(C)O3)C(O)C(C)O2)C(O)C(C)O1 (stereo partly drawn),26.6%,-94.3% (active),-51.6% (active),-82.3% (active),3.14% (active),-97.7% (active),-62.7% (active),-62.8% (active),-55.7% (active),–,-25.1% (active),-7.42% (active),10.5%,-9.57% (active),-2.61% (active),-89.9% (active),-12.6% (active),22.6%,3.09% (active)
CC12O[C@H](C[C@@H](OC(=O)CCC(=O)O)[C@H]1O)n1c3ccccc3c3c4c(c5c6ccccc6n2c5c31)C(=O)NC4=O,15%,-8.7% (active),43.2%,50.6%,48%,-19% (active),-6.1% (active),15.9%,33.8%,23.3%,42.9%,–,-15.9% (active),2.26% (active),19.4%,-30.6% (active),5.17% (active),–,7.97% (active)
CNC(=O)c1c(C)oc2cc(Oc3ncnc4cc(OC)c(OC)cc34)ccc12,109%,58.2%,97.5%,58.9%,84.9%,121%,104%,96.5%,119%,–,113%,107%,66%,98.9%,104%,19.5%,85.6%,82.2%,86.2%
CN(c1ncccc1CNc1nc(Nc2ccc3c(c2)CC(=O)N3)ncc1C(F)(F)F)S(C)(=O)=O,2.3% (active),-43.3% (active),7.98% (active),-0.121% (active),7.2% (active),-38.3% (active),-64.6% (active),2.21% (active),-16.1% (active),–,8.69% (active),9.55% (active),-4.35% (active),0.859% (active),-0.448% (active),-16.6% (active),0.451% (active),12.1%,3.5% (active)
O=C1CC(c2ccc(Cl)cc2)c2ncn(-c3cccc(Cl)c3)c2N1 (stereo not drawn),27.7%,36.2%,50%,36.3%,67.7%,34.1%,33.9%,47.5%,54.8%,44.8%,73.5%,56.1%,50.5%,95.8%,52.6%,–,44.4%,75.3%,60.4%
Nc1c(C(=O)c2ccccc2)sc2nc(-c3cccs3)cc(-c3cccs3)c12,31.2%,22.2%,42.9%,25.6%,33%,43.7%,28.7%,51.5%,64.9%,40.9%,62.2%,59.5%,60.5%,81.6%,55.7%,–,44.8%,50.5%,40.1%
CCN1CCN(c2cc(C)nc(N(CCCNc3ccnc4cc(Cl)ccc34)Cc3ccc4c(c3)OCO4)n2)CC1,1.33% (active),-15% (active),16.3%,-45.4% (active),15.8%,-95.7% (active),-47.8% (active),-75% (active),-73.6% (active),-67.9% (active),42.3%,34.6%,-81.9% (active),-58.2% (active),-0.628% (active),27.8%,-15.9% (active),–,-18.1% (active)
Cc1cc(C(=O)NOCCO)c(Nc2ccc(I)cc2F)n(C)c1=O,67.5%,83.8%,57.9%,51.8%,106%,50.4%,-1.84% (active),26.3%,1.47% (active),–,56.7%,68.3%,46.3%,48%,64.3%,-14% (active),83.7%,40.6%,85%
O=C(Cc1ccc(-c2ccc(OCCN3CCOCC3)cc2)cn1)NCc1ccccc1,7.16% (active),15.3%,14.1%,3.6% (active),15.2%,-39.8% (active),29%,17.5%,36.1%,–,26.1%,20.3%,35.8%,40.3%,22.1%,1.26% (active),18.1%,19%,9.96% (active)
COc1ccc2c(CCc3ccc(Cl)cc3)c3[n+](cc2c1OC)CCc1cc2c(cc1-3)OCO2,111%,58%,28.3%,22.4%,36.4%,18.2%,30.1%,50.9%,27.6%,36.7%,69.9%,21.9%,91.4%,67.9%,94.6%,–,72.6%,99.2%,64.7%
Cc1ccc(-n2nc(C(C)(C)C)cc2NC(=O)NCc2cc(F)ccc2Oc2ccc3c(cnn3CCO)c2)cc1,17.5%,32.7%,48.1%,31.3%,33.5%,-19.5% (active),–,5.06% (active),0.876% (active),–,39.7%,19.5%,-6.07% (active),4.78% (active),11.7%,-10.8% (active),3.32% (active),20.2%,–
Cc1ccc(-c2cc3c(SCC(=O)Nc4cc(C(F)(F)F)ccc4Cl)nccn3n2)cc1,20.1%,95.3%,102%,60%,41.1%,48.1%,97.5%,-6.48% (active),84.8%,85.4%,–,73.6%,30.4%,91.3%,40.4%,71.3%,5.39% (active),30.2%,20.3%
COC(=O)[C@]12CC[C@@H](C)[C@H](C)[C@@H]1C1=CC[C@@H]3[C@@]4(C)C(C=O)=C[C@@](C)(COS(C)(=O)=O)C4=CC[C@@]3(C)[C@]1(C)CC2,-80.5% (active),-25.1% (active),-5.33% (active),–,-19.9% (active),-98.2% (active),-73.4% (active),-98.7% (active),-72.3% (active),-40.3% (active),-39.2% (active),–,-93.8% (active),-54.7% (active),-82.8% (active),–,0.901% (active),-43.9% (active),-1.17% (active)
CNc1ncc2cc(-c3cc(NC(=O)NCCC(C)(C)C)c(F)cc3C)c(C)nc2n1,19%,-16.9% (active),23.6%,16%,49.1%,23.6%,-7.93% (active),-34.1% (active),-6.47% (active),–,29.4%,18.6%,3.87% (active),-4.98% (active),5.23% (active),-35.4% (active),20.6%,4.36% (active),63.1%
CC1CCC(n2cnc3c(Cl)ncnc32)O1 (stereo not drawn),103%,91.9%,82.3%,102%,89.6%,91%,104%,87.1%,109%,109%,94.5%,110%,96.4%,88%,104%,124%,113%,–,85.8%
C=CC(=O)Nc1cccc(Nc2nc(Nc3ccc(N4CCN(C(C)=O)CC4)cc3OC)ncc2C(F)(F)F)c1,5% (active),16.1%,39.6%,30.1%,27.6%,6.86% (active),11.1%,6.36% (active),50.6%,–,1.17% (active),20.7%,-18.3% (active),-24.6% (active),5.26% (active),-47.1% (active),12.6%,-13.1% (active),19.2%
Clc1nc(Cl)c2ncn(CC#CCn3cnc4c(Cl)nc(Cl)nc43)c2n1,-65.7% (active),8.25% (active),12.2%,-75.8% (active),-72.1% (active),-66.9% (active),-11.6% (active),-83.4% (active),-26.1% (active),65.3%,-39.3% (active),3.09% (active),–,-31.5% (active),-53.3% (active),–,1.03% (active),-96.5% (active),-62.2% (active)
O=C(O)c1ccc2c(c1)nc(Nc1cccc(Cl)c1)c1ccncc12,5.48% (active),-25.6% (active),13.5%,-24.6% (active),10.1%,-64.9% (active),-50.4% (active),7.77% (active),3.16% (active),–,19.6%,12.5%,-14% (active),0.456% (active),-0.277% (active),-49.9% (active),-6.15% (active),-16.7% (active),3.22% (active)
N#CC1(C#N)C(c2cccs2)NC(c2cccs2)C1(C#N)C#N (stereo not drawn),94.5%,75.1%,106%,–,94.6%,114%,101%,93.9%,109%,102%,94%,105%,71.4%,114%,102%,116%,95.3%,–,100%
CNC(=O)c1cc(Oc2ccc(NC(=O)Nc3cc(C(C)(C)C)nn3-c3ccc4ncccc4c3)c(F)c2)ccn1,-12.9% (active),-94% (active),1.45% (active),-21.7% (active),-23.6% (active),-83.5% (active),-52% (active),-72.9% (active),-45.5% (active),–,-16.9% (active),-10.3% (active),-21.4% (active),-35.5% (active),-20.6% (active),-71.3% (active),-1.34% (active),-24.9% (active),8.17% (active)
O=C(NOC[C@H](O)CO)c1ccc(F)c(F)c1Nc1ccc(I)cc1F,53%,59.9%,49.1%,38.6%,92.8%,42.5%,-10.7% (active),23.1%,-2.06% (active),–,57.6%,49.5%,24.6%,41.4%,47.6%,-19.9% (active),66.6%,34.3%,83.7%
CCc1cc2c(cc1N1CCC(N3CCOCC3)CC1)C(C)(C)c1[nH]c3cc(C#N)ccc3c1C2=O,7.91% (active),-90.3% (active),20.2%,-19.5% (active),4.07% (active),10.2%,-16.4% (active),-16.2% (active),-27.2% (active),–,15.9%,-14.9% (active),-67.2% (active),-12.1% (active),-27.3% (active),-37.1% (active),25.4%,-46.7% (active),22.4%
COc1ccc(C(=O)c2cc(OC)c(OC)c(OC)c2)cc1/C=C/C(=O)c1ccc(F)cc1,23.9%,58.7%,71.3%,34.1%,76.7%,57%,45.5%,-56.5% (active),13.1%,–,90.1%,64.7%,56.3%,82.9%,-70.3% (active),–,0.641% (active),81.5%,2.64% (active)
